# Target: LIPA
# Experiment: pooled miR-30 sensor sort-seq; sequence = guide strand
# Conditions: shRNA
# Further: reference of the scale not given here.
row,Sequence,sensor-assay potency score (higher = more potent)
1,TTGACTATGCACCTGCTGCAGG,-0.688
2,TTACAAAGTAGTATTCGCCCTG,0.166
3,TATGACATGAGTGCAAACGTGG,-0.073
4,TTAACCATTAACAAGCATTGTA,0.00545
5,TTTGTCTCCAAATAAGTCCTTA,-0.0541
6,TATTGTAAGGAAATGATGCTGC,0.625
7,TTGACGTCGTAGACATCTGCAA,-0.272
8,ATCTTCTGTCTCAACTAGGTAT,-0.881
9,TTAACAAGCATTGTACTGTTAG,-0.745
10,TACAAAGTAGTATTCGCCCTGC,-0.272

# Target: LIPK
# Experiment: as above
# Conditions: shRNA
row,Sequence,sensor-assay potency score (higher = more potent)
1,TATTGCTGTTGGAACTTCCATC,-0.879
2,TTGTAGTGTGGAATCAGCTTGT,0.39
3,TTTGTCACCAAACAACACCTTA,-0.763
4,AACACCTTAACTACTCGCCTGG,-0.456
5,TATTTAACTGTGACAACTGGAG,-0.414
6,TAGGTCTTGGTAAATTTCCTGA,-0.456
7,TATCTTAATCTTTTTAGCCAGT,-0.586
8,TAATGTTGTATAAAGGAGGTGT,0.558
9,TAGCTTTCGATTGCACACTTTG,-1.01
10,TTGTTGTAACATCATACTCTTC,-0.891
11,TTCCTTTCTTGTCATAACCATA,-1.36
12,TTTCTTGTCATAACCATACATA,-0.84

# Target: LITAF
# Experiment: as above
# Conditions: shRNA
row,Sequence,sensor-assay potency score (higher = more potent)
1,TTAACAGCCACTGTCTCTTCAT,-0.139
2,TTATAGGACAGCTGACTCACGA,0.0157
3,TAACAGCCACTGTCTCTTCATA,-1.19
4,TTGCAGGAAGGACAACACATTT,-1.76
5,TGACTCACGATCATCTTGTTGC,-0.0822
6,AATAACTGTTAACAGCCACTGT,-0.0828
7,ACAGTAATGGTCCACGTCCTGC,-1.32
8,TAATGGTCCACGTCCTGCAGGG,-0.698
9,TAACTGTTAACAGCCACTGTCT,-0.461
10,TAATTGGATTGTTATTGGGGAT,-0.833
11,TATAGGACAGCTGACTCACGAT,-0.462
12,ATAACTGTTAACAGCCACTGTC,-0.861

# Target: LMO4
# Experiment: as above
# Conditions: shRNA
row,Sequence,sensor-assay potency score (higher = more potent)
1,TTAAGATGATACACATTGCCTT,-0.509
2,TTCACTCGCAGGAATCGACTGT,0.156
3,TGGTGTAACAGGACGTGCCGAT,-0.601
4,TAGAGCATGTAAAACACTTAAG,-1.33
5,TAGTGGATTGCTCTGAAGTGAA,-0.987
6,TAACCTAATGTAGTCATTTCTG,-0.956
